Reference: the supplement of paper PMC9254222
The full ranking holds about 1,100 compounds; the median of “Renilla luciferase signal (cell health) relative to plate median” is about 0.97, and the highest 2% start at about 1.6. This excerpt belongs to a sample that is enriched for the highest values.

Tested on: HEK293T (UBE3A T485A transfected, BAR Wnt reporter)
Assay: Renilla luciferase signal (cell health) relative to plate median (fold (linear ratio)); higher = higher Renilla signal
Conditions: 24 h
Outline: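 HEK293T cells carrying a transfected BAR firefly luciferase Wnt reporter, TK-Renilla and an expression plasmid were exposed to chemicals at 0.01–100 uM for 24 h, with dosing four hours after transfection. Readout used Dual-Glo luciferase. The firefly/Renilla ratio defined Wnt activity and raw Renilla defined cell health, each median-centred per plate. Figures are means of four biological replicates.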

Row | Compound | Renilla luciferase signal (concentration: 0.01 uM) | Renilla luciferase signal (concentration: 0.1 uM) | Renilla luciferase signal (concentration: 1 uM) | Renilla luciferase signal (concentration: 10 uM) | Renilla luciferase signal (concentration: 100 uM)
1 | CCCCOC(=O)c1ccc(O)cc1 [Butylparaben] |  | 0.848 | 0.85 | 0.756 | 0.258
2 | Cl.Nc1ccn([C@@H]2O[C@H](CO)[C@@H](O)[C@@H]2O)c(=O)n1 [Cytarabine hydrochloride] |  | 0.829 | 0.907 | 0.626 | 0.809
3 | O=C([O-])c1[nH]n(-c2ccc(S(=O)(=O)[O-])cc2)c(=O)c1/N=N/c1ccc(S(=O)(=O)[O-])cc1.[Na+].[Na+].[Na+] [FD&C Yellow 5] |  | 1.1 | 1.15 | 1.15 | 0.999
4 | Nc1ncn([C@@H]2O[C@H](CO)[C@@H](O)[C@H]2O)c(=O)n1 [5-azacytidine] | 0.936 | 0.572 | 0.391 | 0.138 | 0.596
5 | O=c1c(-c2ccc(O)cc2)coc2cc(O)cc(O)c12 [Genistein] | 0.617 | 0.604 | 0.77 | 0.58 | 1.01
6 | CCOCCO [2-Ethoxyethanol] |  | 1.23 | 1.26 | 1.38 | 1.66
7 | CCOCCOCCOCCO [2-[2-(2-Ethoxyethoxy)ethoxy]ethanol] |  | 0.893 | 0.862 | 0.833 | 0.954
8 | O=C(O)c1cccc(C[C@@H]2COc3ccc(OCc4nc5cc(F)ccc5s4)cc3[C@@H]2O)c1 |  | 1.04 | 1.05 | 1.17 | 0.94
9 | N=C(N)c1ccc(OCCCCCOc2ccc(C(=N)N)cc2)cc1.O=S(=O)(O)CCO.O=S(=O)(O)CCO [Pentamidine isethionate] |  | 1.02 | 2.37 | 0.453 | 0.0508
10 | c1ccc(Nc2ccccc2)cc1 [Diphenylamine] | 1.09 | 1.05 | 1.06 | 1.09 | 1.82
11 | CNCc1ccc(NC(=O)c2c[nH]c3c2C(=O)CCC3)cc1 |  | 0.616 | 0.8 | 0.437 | 0.144
12 | COc1cc(C=O)ccc1O [4-Hydroxy-3-methoxybenzaldehyde] |  | 0.805 | 0.833 | 0.848 | 0.902
13 | Sc1nc2ccccc2s1 [2-Mercaptobenzothiazole] |  | 0.981 | 0.791 | 0.768 | 0.92
14 | CN(C)CCCN(C)CCCN(C)C [2,6,10-Trimethyl-2,6,10-triazaundecane] |  | 0.932 | 0.811 | 0.918 | 0.932
15 | CN(C)C(=O)Nc1ccc(Cl)c(Cl)c1 [Diuron] | 0.747 | 1.11 | 1.06 | 0.951 | 0.328
16 | CC(=O)O[C@]1(C(C)=O)CC[C@H]2[C@@H]3C=C(Cl)C4=CC(=O)[C@@H]5C[C@@H]5[C@]4(C)[C@H]3CC[C@@]21C [Cyproterone acetate] |  | 1.06 | 0.965 | 0.849 | 0.603
17 | CNC(CC(=O)O)C(=O)O (stereo not given) | 1.02 | 1.14 | 0.949 | 1.02 | 1.9
18 | CC(=O)S[C@H](C(=O)N[C@H]1Cc2ccccc2[C@H]2CCC[C@@H](C(=O)O)N2C1=O)C(C)C [Ilepatril] |  | 0.879 | 0.836 | 0.857 | 1.53
19 | CN(C)[C@@H]1C(O)=C(C(N)=O)C(=O)[C@@]2(O)C(O)=C3C(=O)c4c(O)cccc4[C@@](C)(O)[C@H]3C[C@@H]12 [Tetracycline] |  | 0.672 | 0.805 | 0.694 | 1.7
20 | CCCCOC(=O)c1ccccc1 [Butyl benzoate] |  | 0.872 | 0.958 | 1.1 | 1.1
21 | CC(C(C)N1CC(=O)NC(=O)C1)N1CC(=O)NC(=O)C1 (stereo not given) | 0.735 | 0.674 | 0.785 | 0.383 | 0.396

Row | Compound | Renilla luciferase signal (concentration: 0.01 uM) | Renilla luciferase signal (concentration: 0.1 uM) | Renilla luciferase signal (concentration: 1 uM) | Renilla luciferase signal (concentration: 10 uM) | Renilla luciferase signal (concentration: 100 uM)
22 | O=C1OC(=O)C2C3C=CC(C3)C12 (stereo not given) [2-Norbornene-5,6-dicarboxylic anhydride] |  | 0.885 | 0.853 | 0.966 | 1.39
23 | CCCCCOC(=O)COc1cc(N2C(=O)C3=C(CCCC3)C2=O)c(F)cc1Cl [Flumiclorac-pentyl] | 0.938 | 0.9 | 1.01 | 0.974 | 1.62
24 | CC(C)CC(C)(O)C#CC(C)(O)CC(C)C (stereo not given) [2,4,7,9-Tetramethyl-5-decyne-4,7-diol] |  | 0.987 | 0.919 | 0.966 | 0.295
25 | CCCC(=O)O [Butanoic acid] |  | 1.03 | 1.11 | 1.14 | 1.73
26 | O=C(O)CC(O)C(=O)O (stereo not given) [Malic acid] |  | 1.33 | 1.26 | 1.32 | 1.29
27 | CCCCCCCC/C=C\CCCCCCCC(=O)OC[C@@H](O)[C@H]1OC[C@H](O)[C@H]1O [Sorbitan, mono-(9Z)-9-octadecenoate] |  | 1 | 0.88 | 0.863 | 0.85
28 | Cc1ccc(C(C)C)cc1 [p-Cymene] |  | 1.03 | 0.949 | 1.11 | 1.51
29 | C=CCOC(Cn1ccnc1)c1ccc(Cl)cc1Cl (stereo not given) [Imazalil] | 0.797 | 0.885 | 0.939 | 0.777 | 0.0667
30 | CCCCOC(=O)[C@@H](C)Oc1ccc(Oc2ccc(C(F)(F)F)cn2)cc1 [Fluazifop-P-butyl] | 1.25 | 1.18 | 1.05 | 1.22 | 0.693
31 | O=[N+]([O-])c1ccc(O)cc1 [4-Nitrophenol] |  | 0.863 | 0.956 | 0.876 | 0.736
32 | COCCO [2-Methoxyethanol] | 1.12 | 1.02 | 0.98 | 0.983 | 1.53
33 | Cc1occc(=O)c1O [Maltol] |  | 0.895 | 0.982 | 0.967 | 1.11
34 | NCc1cccc(C2CCN(C(=O)c3ccc(C#Cc4ccccc4F)o3)CC2)c1 |  | 1.16 | 0.989 | 1.04 | 1.31
35 | Cc1ncc(CO)c(CO)c1O [Pyridoxine] |  | 0.951 | 0.873 | 1 | 1.14
36 | O=C(O)c1cn(C2CC2)c2cc(N3CCNCC3)c(F)cc2c1=O [Ciprofloxacin] | 1.06 | 0.893 | 1.01 | 0.9 | 0.336
37 | CCCCCCCCCCCCCCO [1-Tetradecanol] |  | 0.93 | 0.831 | 0.94 | 0.92
38 | CCOc1ccc2c(c1)C(C)=CC(C)(C)N2 [Ethoxyquin] |  | 1 | 1.01 | 0.86 | 0.0339
39 | CC[C@H]1OC(=O)[C@H](C)[C@@H](O[C@H]2C[C@@](C)(OC)[C@@H](O)[C@H](C)O2)[C@H](C)[C@@H](O[C@@H]2O[C@H](C)C[C@H](N(C)C)[C@H]2O)[C@](C)(O)C[C@@H](C)C(=O)[C@H](C)[C@@H](O)[C@]1(C)O [Erythromycin] |  | 0.894 | 1.14 | 2.38 | 5.97
40 | CN(C)c1ccc(C(=C2C=CC(=[N+](C)C)C=C2)c2ccc(N(C)C)cc2)cc1.[Cl-] [Gentian Violet] |  | 0.155 | 0.0242 | 0.0245 | 0.0226
41 | CC(C)(C)CC(C)(C)c1ccc(O)c(-n2nc3ccccc3n2)c1 [Octrizole] |  | 1.08 | 1.17 | 1.27 | 1.31
42 | Cn1c(=O)c2c(ncn2C)n(C)c1=O [Caffeine] | 1.18 | 0.946 | 0.966 | 0.989 | 1.67

Row | Compound | Renilla luciferase signal (concentration: 0.01 uM) | Renilla luciferase signal (concentration: 0.1 uM) | Renilla luciferase signal (concentration: 1 uM) | Renilla luciferase signal (concentration: 10 uM) | Renilla luciferase signal (concentration: 100 uM)
43 | CSC(=O)c1cccc2nnsc12 [Acibenzolar-S-methyl] | 0.985 | 1.18 | 1.05 | 1.07 | 1.8
44 | COC(=O)c1ccc(C(=O)OC)cc1 [Dimethyl terephthalate] |  | 0.95 | 1.09 | 1.01 | 1.36
45 | Cc1cn([C@H]2C=C[C@@H](CO)O2)c(=O)[nH]c1=O [Stavudine] |  | 0.957 | 1.07 | 0.973 | 0.903
46 | C=CCc1ccc(OC)c(OC)c1 [Methyleugenol] |  | 0.897 | 0.832 | 0.797 | 0.924
47 | CCCCOC(=O)C(C)Oc1ccc(Oc2ccc(C(F)(F)F)cn2)cc1 (stereo not given) [Fluazifop-butyl] | 1.02 | 0.837 | 1.04 | 0.984 | 1.81
48 | CCCC(CCC)C(=O)O [Valproic acid] | 0.788 | 0.847 | 0.87 | 0.883 | 1.56
49 | Cc1ccc(S(=O)(=O)NC(=O)NN2CCCCCC2)cc1 [Tolazamide] |  | 0.729 | 0.841 | 0.872 | 1.19
50 | CCOC(=O)C(C)(C)Oc1ccc(Cl)cc1 [Clofibrate] |  | 0.962 | 1.02 | 1.17 | 1.38
51 | C#CCOC(=O)[C@@H](C)Oc1ccc(Oc2ncc(Cl)cc2F)cc1 [Clodinafop-propargyl] | 0.926 | 1.11 | 1.04 | 1.01 | 0.269
52 | c1ccc2occc2c1 [2,3-Benzofuran] |  | 0.785 | 0.78 | 0.808 | 1.07
53 | Nc1cccc(N)c1 [1,3-Benzenediamine] |  | 1.19 | 1.05 | 1.19 | 1.74
54 | CCCCCCCCCC(=O)O [Decanoic acid] |  | 0.743 | 0.768 | 0.634 | 0.979
55 | O=C(CCCCCCCCc1cccnc1)N1CCC(C=C(c2ccccc2)c2ccccc2)CC1 |  | 0.898 | 0.875 | 0.939 | 0.0905
56 | OC12N=C(c3ccccc3)SC1Cc1cc(Cl)ccc12 (stereo not given) |  | 1.14 | 1.13 | 1.03 | 0.714
57 | CCCCCCCCCCCCCCCCCC(=O)O [Octadecanoic acid] |  | 0.913 | 0.958 | 0.923 | 1.4
58 | COc1c(Cl)ccc(Cl)c1C(=O)O [Dicamba] | 1.07 | 1.05 | 1.14 | 1.04 | 1.52
59 | O=C(O)c1cccc(C(=O)O)c1 [1,3-Benzenedicarboxylic acid] |  | 1.04 | 1.04 | 1.06 | 1.35
60 | c1ccc2ccccc2c1 [Naphthalene] |  | 1.18 | 1.14 | 1.33 | 1.64
61 | Nc1ccc(Nc2ccccc2)cc1 [N-Phenyl-1,4-benzenediamine] |  | 0.905 | 0.984 | 0.71 | 0.204
62 | Cc1cc(C=C2SC(=O)N(c3ccccc3)C2=O)c(C)n1-c1cccnc1 |  | 1.02 | 1.06 | 0.979 | 0.257
